Screens: PubChem, National Center for Advancing Translational Sciences (NCATS)
CHX counter = counter-screen hit for Shiga toxin inhibitors, cycloheximide; cell reporter, cycloheximide protein synthesis inhibition counterscreen; max response, %; hit rate 12% among 300,000; AID 2314; in the data active = max response mostly above about 13%, no sharp cut-off; inactive = mostly below about 14%; also: read at 38.3 µM for the half of the compounds with a filed dose; 0% is about no effect
Pf growth 96h = P. falciparum growth inhibition at 96 hour, primary screen for plastid delayed-death inhibitors. Potency, µM (highest dose often 28.7 µM), inactives show at the top dose activity change, negative = inhibition, hits mostly inhibitors. P. falciparum luciferase reporter growth, 96 h. hit rate 6.9% among 320,000. AID 504834; also: potency is read from the fitted curve at half-maximal effect; % is scaled to controls: 0 for no effect and ±100 for the full control effect
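Parasite growth measured via integrated firefly luciferase reporter in P. falciparum. Infected erythrocytes at 2% hematocrit, 0.05% parasitemia final were treated 96 hours at 37 C under 5% CO2, and luminescence was read.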
Shiga inhibitor = blocks Shiga toxin action in Vero cells. Vero cells, Shiga toxin protein synthesis inhibition reporter. inhibition, % at 38.7 µM. hit rate 9.2% among 290,000. AID 2315; in the data active = inhibition mostly above about 28%, no sharp cut-off; inactive = mostly below about 43%; also: 0% is about no effect
Giardia FBPA inh = Giardia lamblia aldolase inhibition; purified Giardia FBPA; Potency, µM (doses to about 59.6 µM), without a hit: top-dose activity, negative = inhibition, usual class: inhibitors; hit rate 0.71% among 290,000; AID 2451; also: potency is read from the fitted curve at half-maximal effect; % is scaled to controls: 0 for no effect and ±100 for the full control effect; nearly all actives have a fitted effect of over 55% in size
Target sequence (A8B2U2 whole entry, looked up): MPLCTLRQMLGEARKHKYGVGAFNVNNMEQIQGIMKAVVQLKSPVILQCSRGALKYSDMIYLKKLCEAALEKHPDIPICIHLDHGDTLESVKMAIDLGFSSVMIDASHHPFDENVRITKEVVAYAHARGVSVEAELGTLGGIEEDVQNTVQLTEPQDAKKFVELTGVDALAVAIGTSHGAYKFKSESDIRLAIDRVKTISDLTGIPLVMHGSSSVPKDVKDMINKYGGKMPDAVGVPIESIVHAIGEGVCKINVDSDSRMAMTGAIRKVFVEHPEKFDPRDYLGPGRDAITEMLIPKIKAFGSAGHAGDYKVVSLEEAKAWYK
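Giardia FBPA (40 nM reagent) was preincubated 10 min at RT with compound (up to 57.5 uM final), then substrate plus GAPDH/TPI/NAD/arsenate coupling system with diaphorase/resazurin was added; resorufin fluorescence (525/598 nm) was read after 20 min.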
Pf growth 48h = P. falciparum growth inhibition at 48 hours (one generation). Potency, µM (highest dose often 28.7 µM), without a hit: top-dose activity change, negative = inhibition, usual class: inhibitors. P. falciparum luciferase growth in erythrocytes, 48 h. hit rate 5.9% among 310,000; also: potency is read from the fitted curve at half-maximal effect; % is scaled to controls: 0 for no effect and ±100 for the full control effect
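Luciferase-expressing P. falciparum in infected erythrocytes (2% hematocrit, 0.1% parasitemia final) in RPMI 1640/0.5% Albumax were exposed to compound for 48 hours at 37 C, 5% CO2; growth read as luminescence.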
NS1 function inh = influenza NS1 inhibition; hit rate 0.4% among 270,000; Potency, µM (highest dose often 46.1 µM), for the others: top-dose activity, positive = more growth; AID 2326; calls by dose curve; also: potency is read from the fitted curve at half-maximal effect; actives are rising curves; nearly all actives have a fitted effect of over 50% in size
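OD600 was taken as the measure of yeast growth restored by compound in an NS1-expressing S. cerevisiae strain. Cells had been washed out of glucose medium and diluted 1:100 into galactose -URA medium, pH 6.0.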
Starred values were filed as active, the others as inactive; i = inactive; ? = inconclusive; nt = no result given; + = active, no number; [ ] = dose if it differs, or a comment. The list is not random: actives were taken first. Their share in the collection is about 21%. Unless noted, calls follow the shape of the dose curve; as a rule, active = well fitted curve in the direction sought with a large enough effect; inconclusive = small, poorly fitted or top-dose-only effect, or another doubt; inactive = no such curve, though single readings can be large; an effect the other way counts as inactive or inconclusive.

SMILES	CHX counter	Pf growth 96h	Shiga inhibitor	Giardia FBPA inh	Pf growth 48h	NS1 function inh
CC(C)COc1ccc(-c2cc(C(=O)NN)[nH]n2)cc1	26.7*	?	85.6	0.2%	-10.3%	14.5%
CSc1cccc(NC(=O)C(=O)NCc2ccccc2)c1	-0.6	7.8%	5.3	2.0%	31.6%	3.9%
CC(C)Cn1c2c(c(O)c(C(=O)Nc3ncccc3O)c1=O)CCCC2	-3.2	-9.1%	-12.6	7.92µM*	?	-9.4%
COc1ccc2nc(C)cc(Nc3ccc(N4CCN(C)CC4)cc3)c2c1	-3.0	?	13.8	-5.8%	-0.2%[0.00184 µM]	6.9%
Cc1cc(C(=O)CSc2n[nH]c(N)n2)c(C)n1-c1cccc(F)c1	20.5*	7.0%	72.9*	2.3%	6.4%	5.0%
O=C(Nc1ccc(N2CCCCC2)cc1)C1CCCN1S(=O)(=O)c1ccc(F)cc1 (configuration not stated)	nt	-8.5%	nt	nt	-23.6%	nt
CCCSc1nsc(NC(=O)CCC)n1	36.6*	3.7µM*	104.4*	-3.1%	i	nt
CC1CCCC(NC(=S)NC(=O)c2ccccc2Br)C1C (configuration not stated)	9.1	?	+	-2.8%	?	-19.0%
CNC(=O)OC(C)CNS(=O)(=O)c1ccc(C)cc1 (configuration not stated)	-2.0	11.7µM*	1.8	10.1%	11.4%	5.7%
CN1CCN(c2ccc(C(=O)c3ccc(F)cc3)cc2)CC1	15.2	-0.2%	110.6*	-0.5%	132.6%	-1.8%
CC(C)(C)C(=O)Nc1nc2ccc(S(C)(=O)=O)cc2s1	35.9*	116.8%	78.5*	0.2%	56.0%	nt
CC1CC(OC(=O)c2ccccc2)(c2ccccc2)C(C)CN1C (configuration not stated)	-3.3	?	-8.6	5.1%	6.57µM*	-2.0%
Cc1cc(C)c2nc(/N=C(\N)NC(=O)c3ccccc3)nc(C)c2c1	-3.2	?	-10.7	-2.1%	?	2.5%
CC(Oc1ccccc1)C(=O)Nc1cc(Cl)ccc1-n1cncn1 (configuration not stated)	nt	2.33µM*	nt	nt	3.7µM*	nt
CCOC(=O)c1c(NC(=O)CSc2nnnn2-c2ccccc2)sc2c1CC(C)(C)NC2(C)C	-2.8	2.62µM*	-13.2	7.6%	6.57µM*	18.9%
COC(=O)C1CCN(C(=O)CSc2ccccc2)CC1	7.9	?	19.2	-0.5%	-16.8%	1.0%
COc1ccc(COC(=O)N/N=C2/C[C@@H](O)[C@@H](O)[C@@H]3[C@@H]4C(=O)N(Cc5ccc6c(c5)OCO6)C(=O)[C@H]4CC[C@@H]23)cc1	nt	nt	nt	5.3%[12.9 µM]	nt	nt
COc1ccc(N2CCN(C(c3nnnn3C3CCCC3)C(C)C)CC2)cc1 (configuration not stated)	-3.5	39.9%	-16.2	2.0%	-11.5%	-0.1%
O=C(/C=C/c1ccc(-c2cccc([N+](=O)[O-])c2)o1)N1CCOCC1	31.1*	54.9%	145.5*	0.2%	97.1%	-8.3%
C/C(=N/NC(=O)c1nnn(-c2nonc2N)c1COc1ccccc1)c1ccc(O)cc1	-0.9	70.0%	1.0	-7.5%	12.8%	13.3%
Cc1ccccc1N(C(=O)c1csnn1)C(C(=O)NC1CCCC1)c1ccncc1 (configuration not stated)	-8.8	7.7%	1.7	nt	4.0%	4.1%
COc1ccc(C(=O)OCc2csc(C)n2)c(O)c1	42.3*	131.0%	60.9*	-0.3%	162.1%	-2.3%
Cc1ccccc1OCC(=O)Nc1ccc2c(c1)C(=O)c1ccccc1C2=O	22.5*	43.0%	38.3*	-2.7%	26.4%	16.4%
Cc1cccc(NC(=S)NC(=O)c2cc(-c3ccccc3)nc3ccccc23)c1	-2.0	10.7%	-13.4	-0.1%	-18.2%	17.6%
CC(C)C(NS(=O)(=O)c1cccc2nsnc12)C(=O)NC1CCCCC1 (configuration not stated)	8.5	10.4µM*	-7.8	nt	15.3%	11.3%
SMILES	CHX counter	Pf growth 96h	Shiga inhibitor	Giardia FBPA inh	Pf growth 48h	NS1 function inh
O=C(Nc1ccc(C(F)(F)F)cc1)C1(c2ccccc2)CC1	11.5*	20.9%	18.4	0.8%	4.2%	-1.5%
Nc1ccccc1C(=O)N/N=C1\C2CN3CCN(C2)CC1(c1ccccc1)C3	50.4*	7.1%	80.9*	0.9%	47.7%	4.1%
CC(C)(C)c1nnc(NS(=O)(=O)c2ccc([N+](=O)[O-])cc2)s1	1.8	0.0%	2.4	?	2.9%	3.6%
CSc1ccc(/C=C(\C#N)C(=O)NC2CCCCC2)cc1	0.8	?	-3.5	4.0%	14.7%	-2.1%
O=C(O)CCCCCCCCCCCNC(=O)NC12CC3CC(CC(C3)C1)C2	nt	2.08µM*	nt	nt	30.1%	nt
Cn1cc(C(=O)N2CCN(c3ccccn3)CC2)c(=O)c2cc(S(=O)(=O)N3CCOCC3)ccc21	-1.8	153.8%	-8.0	14.6%	9.5%	1.9%
COc1ccc(C)cc1NC(=O)COC(=O)c1ccc2c(c1)OCCO2	nt	0.0%	nt	nt	-9.7%	nt
Cc1nnc(SCC(=O)N2CCCC2)n(N)c1=O	6.4	7.0%	38.8	-14.0%	28.7%	nt
COCCN(CCOC)c1nc(C)nc2c1nc(-c1ccccc1)n2CCN(C)C	nt	nt	nt	-2.5%	nt	nt
COC(=O)Cc1ccc(NC(=S)NNC(=O)c2ccccc2Br)cc1	14.2	?	1.4	26.6%	19.6%	3.4%
[N-]=[N+]=NC[C@@H]1O[C@@H](n2cnc3c(N)ncnc32)[C@@H]2O[C@@H]21	nt	nt	nt	nt	nt	-2.8%
CC(C)CCCN1C(Nc2ccccc2)=NC[C@@H]1C	-0.5	2.1%	-7.7	-0.3%	4.0%	-4.5%
CC(=O)Nc1ccc(-c2csc(NNC(=O)c3ccc(C)cc3)n2)cc1	11.1	13.9%	6.5	8.0%	5.7%	6.3%
COc1ccc2c(c1OC)C(=O)OC2n1c(O)c(N=NC(C)=O)c2ccccc21 (configuration not stated)	-2.9	2.0%	-4.2	-0.9%	32.2%	3.8%
S=C1NCCc2ccc(Cl)cc2C1c1ccccc1Cl (configuration not stated)	-2.0	?	2.0	-3.2%	11.7µM*	26.0%
Brc1ccc(-c2ncc3ccccn23)cc1	60.0*	114.2%	88.2*	-10.1%	31.6%	-74.5%
Cc1ccc(C(=O)CNc2ccc(C)cc2C)cc1	13.1*	?	nt	-2.8%	62.9%	-10.7%
CN(C)c1oc(-c2ccccc2Cl)nc1S(=O)(=O)c1ccccc1	-6.5	6.57µM*	-6.1	2.1%	nt	-49.3%
O=C(/C=C1\C(=O)Nc2ccccc21)/C=C1\C(=O)Nc2ccccc21	14.9*	?	48.3	-18.9%	60.8%	0.2%
Cc1cc(C)c2nc(NC(=O)c3cc(C)on3)sc2c1	22.1*	42.7%	20.6	2.2%	nt	-14.1%
CS(=O)(=O)N(CC(=O)NCC1CCCO1)c1cccc(Cl)c1 (configuration not stated)	15.3*	20.4%	18.6	-2.0%	?	-34.6%
CCOC(=O)c1ccc(N2Cc3ccccc3C2)cc1O	46.2*	2.2%	65.2*	0.8%	4.15µM*	-0.1%
O=C(N=C1c2ccccc2CN1c1ccc(F)cc1)c1ccc(Cl)nc1	24.1*	0.0%	20.6	-6.4%	41.8%	-2.0%
CCCCCC1C(=O)O[C@H](C)[C@@H](NC(=O)c2cccc(NC=O)c2O)C(=O)OC(C)C1OC(=O)CC(C)C (some centres not stated)	nt	nt	nt	0.5%	nt	nt
